20 compounds from PubChem BioAssay (NCI) can be followed below.

About 79,000 compounds went through this panel and 15% of them were active in at least one assay; those are over-represented in the sample as a whole. A number with no mark means an inactive call. The source made the active and inactive calls. Cut-off read from the data, not from the text of the source: active = growth inhibition above about 70%; inactive = the rest.

Assay [1] in a line: NCI Yeast Anticancer Drug Screen. Data for the rad50 strain (AID 155).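 Note: 0% = growth of vehicle-only cultures of the same strain.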 The following applies: S. cerevisiae rad50 strain growth inhibition; at 50.0 µM; hits give high values. In short, it runs like this: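 Relative growth inhibition (compound vs vehicle) was measured in yeast with a defined repair-gene alteration.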
The nature of assay [2]: NCI Yeast Anticancer Drug Screen. Data for the mec2-1 strain (AID 157). As to conditions: S. cerevisiae mec2-1 strain, at 50.0 µM, hits give high values. In short, it runs like this: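 Vehicle-treated cultures served as reference for growth inhibition of compound-exposed mec2-1 yeast.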
Assay [3] in a line: NCI Yeast Anticancer Drug Screen. Data for the sgs1 mgt1 strain (AID 161).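 Note: 0% = growth of cultures given vehicle only.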 As to conditions: S. cerevisiae sgs1 mgt1 strain, at 50.0 µM, hits give high values. In short, it runs like this: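 Read-out: growth inhibition vs vehicle controls. Cells: mutant yeast strain deficient in DNA damage repair.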
The nature of assay [4]: NCI Yeast Anticancer Drug Screen. Data for the cln2 rad14 strain (AID 165).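 Note: 0% = growth equal to vehicle treated cultures.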 As to conditions: S. cerevisiae cln2 rad14 strain, at 50.0 µM, hits give high values. In short, it runs like this:
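Each compound was tested on cln2 rad14 yeast. Inhibition of growth was calculated against vehicle-exposed controls.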

The nature of assay [5]: NCI Yeast Anticancer Drug Screen. Data for the bub3 strain (AID 167). As to conditions: S. cerevisiae bub3 mutant strain, at 50.0 µM, hits give high values. In short, it runs like this:
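Screening used yeast with an engineered genetic alteration affecting cell cycle control. Compound-exposed cultures were compared with vehicle cultures, and reduced growth was taken as inhibition.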

Assay [6] is described as follows: NCI Yeast Anticancer Drug Screen. Data for the mlh1 rad18 strain (AID 175). The following applies: S. cerevisiae mlh1 rad18 strain growth inhibition; at 50.0 µM; hits give high values. In short, it runs like this: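 Vehicle-treated cultures served as the reference for growth inhibition in a yeast strain carrying DNA damage repair alterations exposed to each compound.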

Consider `COc1ccc(NC(=S)NN)cc1`, for which the growth inhibition in assay [1] is 2.95%; in assay [2], -7.75%; in assay [3], 18.9%; in assay [4], -6%; in assay [5] it was 13.9%; in assay [6], 6.2%.

Take `O=Nc1ccc(Cl)cc1`: the growth inhibition in assay [1] was -7.1%; in assay [2] it was 28.9%; in assay [3], -10.3%; in assay [4], 7.15%; in assay [5], 14.9%; in assay [6], 8.45%.

`CCOc1ccc(NCC(=O)N2CC(=O)Nc3ccccc32)cc1`: the growth inhibition in assay [1] is -19.6%; in assay [2], -21.9%; in assay [3], -40.4%; in assay [4], -5.15%; in assay [5], -42.2%; in assay [6], -35.2%.

With `CC1=NOC(=O)/C1=C/c1ccc(C)cc1`, the growth inhibition in assay [1] is 33.6%; in assay [2], 20.8%; in assay [3], 23.4%; in assay [4] it was 2.55%; in assay [5], 13.7%; in assay [6], 8.05%.

As to `Cc1nc(N)[nH]c(=O)c1-n1nnc2ccccc2c1=O`, the growth inhibition in assay [1] is 0.15%; in assay [2], 17.1%; in assay [3] it was 14.1%; in assay [4], -2.1%; in assay [5], 0.9%; in assay [6], -4.1%.

Turning to `Nc1ccn(C2OC(COC(=O)C34CC5CC(CC(C5)C3)C4)C(O)C2O)c(=O)n1` (stereo not given), the growth inhibition was -14.5% in assay [1]; 0.4% in assay [2]; -35.5% in assay [3]; -2.4% in assay [4]; -31.2% in assay [5]; 6.3% in assay [6].

For the compound `C=Cc1ccccc1NC(C(=O)O)c1ccccc1` (stereo not given), the growth inhibition was 18.8% in assay [1]; -5.05% in assay [2]; -0.8% in assay [3]; 18.6% in assay [4]; 7.2% in assay [5]; 1.35% in assay [6].

On to `O=C(Nc1ccc(Cl)cc1)OC(C(=O)c1ccccn1)c1ccccn1` (stereo not given), for which the growth inhibition was 0.25% in assay [1]; 13.7% in assay [2]; -17.6% in assay [3]; 5.75% in assay [4]; 7.1% in assay [5]; 8.5% in assay [6].

Take `CC(Cc1ccccc1)NC(=O)c1ccncc1` (stereo not given): the growth inhibition in assay [1] was 2.5%; in assay [2], 7.45%; in assay [3], -5.4%; in assay [4] it was -39.7%; in assay [5], -0.85%; in assay [6], 2%.

For the compound `Nc1c(Cl)cccc1C(=O)c1ccccc1C(=O)O`, the growth inhibition was -9.8% in assay [1]; 4.8% in assay [2]; 5.4% in assay [3]; -14.8% in assay [4]; 1% in assay [5]; -3.15% in assay [6].

Turning to `COc1ccc2nccc(C)c2c1`, the growth inhibition was -13% in assay [1]; 16.9% in assay [2]; -0.9% in assay [3]; -0.9% in assay [4]; 1.5% in assay [5]; -0.25% in assay [6].

As for `CCOP(=O)(OCC)C(C(=O)OC)C(=O)C(=O)Nc1cccc([N+](=O)[O-])c1` (stereo not given), the growth inhibition in assay [1] is 7.8%; in assay [2], -5.85%; in assay [3] it was 23.2%; in assay [4] it was -58.6%; in assay [5], 0.35%; in assay [6], 1.45%.

For `CCc1cc(CSc2ccc(Cl)cc2)ccc1N`, the growth inhibition in assay [1] was 98.5% (active); in assay [2], 99% (active); in assay [3], 98.8% (active); in assay [4], 97.2% (active); in assay [5], 98% (active); in assay [6], 98.2% (active).

Turning to `O=P(O)(O)OC1OC(n2cnc3c(NCc4ccc(F)cc4)ncnc32)C(O)C1O` (stereo not given), the growth inhibition in assay [1] was 0.3%; in assay [2], 2.3%; in assay [3], -13.1%; in assay [4], -18.2%; in assay [5], 2%; in assay [6] it was -25.7%.

As for `Cc1ncc(C(=O)O)c(CO)c1N`, the growth inhibition is 7.45% in assay [1]; -15.9% in assay [2]; -14.8% in assay [3]; 13.3% in assay [4]; -18.4% in assay [5]; 4.8% in assay [6].

Turning to `CCN(CC)CC#CCOc1ccc(/C=C/c2ccccn2)cc1`, the growth inhibition is 0.35% in assay [1]; -13.4% in assay [2]; 7.1% in assay [3]; -14% in assay [4]; 5.65% in assay [5]; -21.4% in assay [6].

Consider `COc1cccc2c(C(=O)O)cc(-c3ccc(Cl)cc3)nc12`, for which the growth inhibition in assay [1] is 7.85%; in assay [2], 0.75%; in assay [3], 19.1%; in assay [4], 15.2%; in assay [5], 6.9%; in assay [6], 15.9%.

As to `Nc1cc2c(O)cc(S(=O)(=O)O)cc2cc1S(=O)(=O)O`, the growth inhibition was -5.9% in assay [1]; 8.15% in assay [2]; 2.35% in assay [3]; 14.1% in assay [4]; 34.2% in assay [5]; -4.3% in assay [6].

`Cc1cc(N2CCCCC2)nc(N2CCCCC2)c1C#N`: the growth inhibition in assay [1] is -4.2%; in assay [2], -20.2%; in assay [3] it was 27.7%; in assay [4] it was 14.6%; in assay [5] it was 35.9%; in assay [6], 13.8%.

On to `C=CC(C)c1cccc(C=O)c1O` (stereo not given), for which the growth inhibition is 0.3% in assay [1]; -7.3% in assay [2]; -0.3% in assay [3]; -32% in assay [4]; 17.8% in assay [5]; 15.2% in assay [6].
